Experiments:
Experiment in all cases: log2 ratio of Biotin-Ahx-Ub-VS probe labelling (fragment/DMSO); higher = less target engagement (more negative = stronger competition), active = hit call of the paper (q ≤ 0.05, log2 ratio ≤ -1)
Conditions in all cases: compound concentration: 200 uM; treatment time: 3 h
USP34 = USP34 (UniProt Q70CQ2)
Method in brief: (§1)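 Triplicate samples of HEK293T lysate, 495 µg each, received fragment at 200 µM or vehicle for 3 h, followed by Biotin-Ahx-Ub-VS (0.5 µM final) for 1 h. After NeutrAvidin enrichment of labelled DUBs and LysC/trypsin digestion, peptides were run by diaPASEF LC-MS/MS. The values are average log2 fragment/vehicle ratios from global-median-normalised Spectronaut label-free quantities, tested by unpaired t-test on proteins having ≥2 unique peptides.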

USP36 = molecular target: T1, USP36 (UniProt Q9P275)
T1 sequence (whole entry): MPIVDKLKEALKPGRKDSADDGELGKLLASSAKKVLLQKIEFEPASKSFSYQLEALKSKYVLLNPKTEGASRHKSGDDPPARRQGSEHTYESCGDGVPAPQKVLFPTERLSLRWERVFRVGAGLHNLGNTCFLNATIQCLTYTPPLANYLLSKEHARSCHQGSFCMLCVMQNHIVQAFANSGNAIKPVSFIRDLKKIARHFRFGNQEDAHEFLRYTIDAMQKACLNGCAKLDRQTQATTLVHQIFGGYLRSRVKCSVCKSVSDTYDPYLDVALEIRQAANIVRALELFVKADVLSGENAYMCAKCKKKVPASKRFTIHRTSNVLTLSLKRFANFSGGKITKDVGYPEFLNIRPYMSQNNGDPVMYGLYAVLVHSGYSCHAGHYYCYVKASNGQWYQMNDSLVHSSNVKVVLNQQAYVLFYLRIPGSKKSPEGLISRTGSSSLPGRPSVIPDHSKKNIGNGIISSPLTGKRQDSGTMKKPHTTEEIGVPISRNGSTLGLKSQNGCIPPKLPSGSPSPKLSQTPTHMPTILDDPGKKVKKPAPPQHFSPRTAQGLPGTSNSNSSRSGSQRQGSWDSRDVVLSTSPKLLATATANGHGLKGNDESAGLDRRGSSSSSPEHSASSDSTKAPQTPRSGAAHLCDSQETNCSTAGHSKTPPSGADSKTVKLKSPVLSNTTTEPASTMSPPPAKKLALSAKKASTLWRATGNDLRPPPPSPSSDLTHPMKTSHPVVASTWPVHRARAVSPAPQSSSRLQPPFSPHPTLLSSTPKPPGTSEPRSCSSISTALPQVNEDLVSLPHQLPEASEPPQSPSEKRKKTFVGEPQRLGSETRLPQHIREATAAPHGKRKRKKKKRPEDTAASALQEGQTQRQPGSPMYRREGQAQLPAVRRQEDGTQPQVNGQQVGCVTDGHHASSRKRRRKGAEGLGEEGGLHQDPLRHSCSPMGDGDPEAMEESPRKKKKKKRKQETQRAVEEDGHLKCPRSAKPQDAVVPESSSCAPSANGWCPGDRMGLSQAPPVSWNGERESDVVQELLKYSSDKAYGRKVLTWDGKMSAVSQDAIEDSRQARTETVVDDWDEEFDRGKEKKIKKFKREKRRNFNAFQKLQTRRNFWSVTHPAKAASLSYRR
Method in brief: as §1

USP38 = molecular target: T2, USP38 (UniProt Q8NB14)
T2 sequence (whole entry): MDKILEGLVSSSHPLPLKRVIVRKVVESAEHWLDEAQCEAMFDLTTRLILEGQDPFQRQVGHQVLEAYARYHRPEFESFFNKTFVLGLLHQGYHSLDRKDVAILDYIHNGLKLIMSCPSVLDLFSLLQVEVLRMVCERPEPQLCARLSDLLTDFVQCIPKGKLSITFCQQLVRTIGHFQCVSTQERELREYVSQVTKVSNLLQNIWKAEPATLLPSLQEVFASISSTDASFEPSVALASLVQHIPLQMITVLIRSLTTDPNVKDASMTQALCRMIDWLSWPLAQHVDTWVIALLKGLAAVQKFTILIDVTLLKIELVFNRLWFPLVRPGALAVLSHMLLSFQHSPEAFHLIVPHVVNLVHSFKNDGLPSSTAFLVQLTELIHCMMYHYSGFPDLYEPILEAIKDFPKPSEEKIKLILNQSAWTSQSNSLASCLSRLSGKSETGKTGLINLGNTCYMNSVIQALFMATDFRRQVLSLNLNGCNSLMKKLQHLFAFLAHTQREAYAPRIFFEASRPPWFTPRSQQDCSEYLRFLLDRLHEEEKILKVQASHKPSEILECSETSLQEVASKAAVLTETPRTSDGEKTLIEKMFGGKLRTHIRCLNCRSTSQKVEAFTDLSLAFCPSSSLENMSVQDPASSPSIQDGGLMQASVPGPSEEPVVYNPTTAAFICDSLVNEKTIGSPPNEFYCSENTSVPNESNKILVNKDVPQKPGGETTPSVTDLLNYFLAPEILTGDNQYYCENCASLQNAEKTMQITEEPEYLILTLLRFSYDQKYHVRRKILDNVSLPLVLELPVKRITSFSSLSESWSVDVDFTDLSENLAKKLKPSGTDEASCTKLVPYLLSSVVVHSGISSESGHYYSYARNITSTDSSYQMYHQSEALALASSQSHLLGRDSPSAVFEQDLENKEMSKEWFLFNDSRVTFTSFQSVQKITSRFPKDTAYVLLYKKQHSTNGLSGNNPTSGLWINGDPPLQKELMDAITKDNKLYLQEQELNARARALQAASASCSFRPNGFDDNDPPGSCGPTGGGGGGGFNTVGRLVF
Method in brief: as §1

USP39 = molecular target: T3, USP39 (UniProt Q53GS9)
T3 sequence (whole entry): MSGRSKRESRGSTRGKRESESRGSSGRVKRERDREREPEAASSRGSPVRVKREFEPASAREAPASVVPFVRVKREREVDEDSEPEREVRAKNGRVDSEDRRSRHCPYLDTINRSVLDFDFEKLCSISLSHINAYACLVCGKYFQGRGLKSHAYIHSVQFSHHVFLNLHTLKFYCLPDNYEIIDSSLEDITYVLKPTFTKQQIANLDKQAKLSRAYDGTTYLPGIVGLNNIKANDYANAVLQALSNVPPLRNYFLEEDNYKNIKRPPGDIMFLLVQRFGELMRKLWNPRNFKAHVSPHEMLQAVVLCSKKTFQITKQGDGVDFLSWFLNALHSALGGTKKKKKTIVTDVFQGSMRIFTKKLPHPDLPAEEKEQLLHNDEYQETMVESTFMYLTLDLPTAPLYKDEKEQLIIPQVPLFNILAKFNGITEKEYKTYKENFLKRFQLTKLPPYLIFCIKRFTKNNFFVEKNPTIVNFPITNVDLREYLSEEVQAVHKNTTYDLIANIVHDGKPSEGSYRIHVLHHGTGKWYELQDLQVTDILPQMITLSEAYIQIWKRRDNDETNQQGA
Method in brief: as §1

USP4 = molecular target: T4, USP4 (UniProt Q13107)
T4 sequence (whole entry): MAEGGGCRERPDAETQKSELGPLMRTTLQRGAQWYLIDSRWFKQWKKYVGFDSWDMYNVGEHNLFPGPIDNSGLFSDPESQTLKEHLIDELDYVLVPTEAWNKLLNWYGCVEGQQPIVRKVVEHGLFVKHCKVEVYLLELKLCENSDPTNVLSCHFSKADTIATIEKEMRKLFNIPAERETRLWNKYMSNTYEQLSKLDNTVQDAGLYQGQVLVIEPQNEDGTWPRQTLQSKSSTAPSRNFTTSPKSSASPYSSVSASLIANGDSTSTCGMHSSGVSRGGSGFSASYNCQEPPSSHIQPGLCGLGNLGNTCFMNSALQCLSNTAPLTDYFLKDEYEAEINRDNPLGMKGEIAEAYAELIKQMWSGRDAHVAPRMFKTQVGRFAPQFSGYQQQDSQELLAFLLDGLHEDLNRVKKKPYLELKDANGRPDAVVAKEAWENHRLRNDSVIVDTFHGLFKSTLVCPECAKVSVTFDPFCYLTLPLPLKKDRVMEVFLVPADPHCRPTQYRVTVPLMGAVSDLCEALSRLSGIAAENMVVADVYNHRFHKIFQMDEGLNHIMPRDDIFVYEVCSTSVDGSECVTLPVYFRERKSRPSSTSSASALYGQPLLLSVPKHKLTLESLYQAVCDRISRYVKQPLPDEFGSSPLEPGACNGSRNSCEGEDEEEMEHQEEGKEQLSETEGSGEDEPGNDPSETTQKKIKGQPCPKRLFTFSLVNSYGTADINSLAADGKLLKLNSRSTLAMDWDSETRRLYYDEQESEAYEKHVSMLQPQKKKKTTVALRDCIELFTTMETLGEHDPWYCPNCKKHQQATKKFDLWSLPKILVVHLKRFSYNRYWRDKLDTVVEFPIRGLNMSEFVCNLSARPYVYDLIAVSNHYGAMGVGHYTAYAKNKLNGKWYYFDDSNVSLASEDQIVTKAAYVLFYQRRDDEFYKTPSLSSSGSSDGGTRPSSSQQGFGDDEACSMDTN
Method in brief: as §1

Measured: log2 ratio of Biotin-Ahx-Ub-VS probe labelling

Chain of USP34 (Q70CQ2 whole entry, the tested form may be a part): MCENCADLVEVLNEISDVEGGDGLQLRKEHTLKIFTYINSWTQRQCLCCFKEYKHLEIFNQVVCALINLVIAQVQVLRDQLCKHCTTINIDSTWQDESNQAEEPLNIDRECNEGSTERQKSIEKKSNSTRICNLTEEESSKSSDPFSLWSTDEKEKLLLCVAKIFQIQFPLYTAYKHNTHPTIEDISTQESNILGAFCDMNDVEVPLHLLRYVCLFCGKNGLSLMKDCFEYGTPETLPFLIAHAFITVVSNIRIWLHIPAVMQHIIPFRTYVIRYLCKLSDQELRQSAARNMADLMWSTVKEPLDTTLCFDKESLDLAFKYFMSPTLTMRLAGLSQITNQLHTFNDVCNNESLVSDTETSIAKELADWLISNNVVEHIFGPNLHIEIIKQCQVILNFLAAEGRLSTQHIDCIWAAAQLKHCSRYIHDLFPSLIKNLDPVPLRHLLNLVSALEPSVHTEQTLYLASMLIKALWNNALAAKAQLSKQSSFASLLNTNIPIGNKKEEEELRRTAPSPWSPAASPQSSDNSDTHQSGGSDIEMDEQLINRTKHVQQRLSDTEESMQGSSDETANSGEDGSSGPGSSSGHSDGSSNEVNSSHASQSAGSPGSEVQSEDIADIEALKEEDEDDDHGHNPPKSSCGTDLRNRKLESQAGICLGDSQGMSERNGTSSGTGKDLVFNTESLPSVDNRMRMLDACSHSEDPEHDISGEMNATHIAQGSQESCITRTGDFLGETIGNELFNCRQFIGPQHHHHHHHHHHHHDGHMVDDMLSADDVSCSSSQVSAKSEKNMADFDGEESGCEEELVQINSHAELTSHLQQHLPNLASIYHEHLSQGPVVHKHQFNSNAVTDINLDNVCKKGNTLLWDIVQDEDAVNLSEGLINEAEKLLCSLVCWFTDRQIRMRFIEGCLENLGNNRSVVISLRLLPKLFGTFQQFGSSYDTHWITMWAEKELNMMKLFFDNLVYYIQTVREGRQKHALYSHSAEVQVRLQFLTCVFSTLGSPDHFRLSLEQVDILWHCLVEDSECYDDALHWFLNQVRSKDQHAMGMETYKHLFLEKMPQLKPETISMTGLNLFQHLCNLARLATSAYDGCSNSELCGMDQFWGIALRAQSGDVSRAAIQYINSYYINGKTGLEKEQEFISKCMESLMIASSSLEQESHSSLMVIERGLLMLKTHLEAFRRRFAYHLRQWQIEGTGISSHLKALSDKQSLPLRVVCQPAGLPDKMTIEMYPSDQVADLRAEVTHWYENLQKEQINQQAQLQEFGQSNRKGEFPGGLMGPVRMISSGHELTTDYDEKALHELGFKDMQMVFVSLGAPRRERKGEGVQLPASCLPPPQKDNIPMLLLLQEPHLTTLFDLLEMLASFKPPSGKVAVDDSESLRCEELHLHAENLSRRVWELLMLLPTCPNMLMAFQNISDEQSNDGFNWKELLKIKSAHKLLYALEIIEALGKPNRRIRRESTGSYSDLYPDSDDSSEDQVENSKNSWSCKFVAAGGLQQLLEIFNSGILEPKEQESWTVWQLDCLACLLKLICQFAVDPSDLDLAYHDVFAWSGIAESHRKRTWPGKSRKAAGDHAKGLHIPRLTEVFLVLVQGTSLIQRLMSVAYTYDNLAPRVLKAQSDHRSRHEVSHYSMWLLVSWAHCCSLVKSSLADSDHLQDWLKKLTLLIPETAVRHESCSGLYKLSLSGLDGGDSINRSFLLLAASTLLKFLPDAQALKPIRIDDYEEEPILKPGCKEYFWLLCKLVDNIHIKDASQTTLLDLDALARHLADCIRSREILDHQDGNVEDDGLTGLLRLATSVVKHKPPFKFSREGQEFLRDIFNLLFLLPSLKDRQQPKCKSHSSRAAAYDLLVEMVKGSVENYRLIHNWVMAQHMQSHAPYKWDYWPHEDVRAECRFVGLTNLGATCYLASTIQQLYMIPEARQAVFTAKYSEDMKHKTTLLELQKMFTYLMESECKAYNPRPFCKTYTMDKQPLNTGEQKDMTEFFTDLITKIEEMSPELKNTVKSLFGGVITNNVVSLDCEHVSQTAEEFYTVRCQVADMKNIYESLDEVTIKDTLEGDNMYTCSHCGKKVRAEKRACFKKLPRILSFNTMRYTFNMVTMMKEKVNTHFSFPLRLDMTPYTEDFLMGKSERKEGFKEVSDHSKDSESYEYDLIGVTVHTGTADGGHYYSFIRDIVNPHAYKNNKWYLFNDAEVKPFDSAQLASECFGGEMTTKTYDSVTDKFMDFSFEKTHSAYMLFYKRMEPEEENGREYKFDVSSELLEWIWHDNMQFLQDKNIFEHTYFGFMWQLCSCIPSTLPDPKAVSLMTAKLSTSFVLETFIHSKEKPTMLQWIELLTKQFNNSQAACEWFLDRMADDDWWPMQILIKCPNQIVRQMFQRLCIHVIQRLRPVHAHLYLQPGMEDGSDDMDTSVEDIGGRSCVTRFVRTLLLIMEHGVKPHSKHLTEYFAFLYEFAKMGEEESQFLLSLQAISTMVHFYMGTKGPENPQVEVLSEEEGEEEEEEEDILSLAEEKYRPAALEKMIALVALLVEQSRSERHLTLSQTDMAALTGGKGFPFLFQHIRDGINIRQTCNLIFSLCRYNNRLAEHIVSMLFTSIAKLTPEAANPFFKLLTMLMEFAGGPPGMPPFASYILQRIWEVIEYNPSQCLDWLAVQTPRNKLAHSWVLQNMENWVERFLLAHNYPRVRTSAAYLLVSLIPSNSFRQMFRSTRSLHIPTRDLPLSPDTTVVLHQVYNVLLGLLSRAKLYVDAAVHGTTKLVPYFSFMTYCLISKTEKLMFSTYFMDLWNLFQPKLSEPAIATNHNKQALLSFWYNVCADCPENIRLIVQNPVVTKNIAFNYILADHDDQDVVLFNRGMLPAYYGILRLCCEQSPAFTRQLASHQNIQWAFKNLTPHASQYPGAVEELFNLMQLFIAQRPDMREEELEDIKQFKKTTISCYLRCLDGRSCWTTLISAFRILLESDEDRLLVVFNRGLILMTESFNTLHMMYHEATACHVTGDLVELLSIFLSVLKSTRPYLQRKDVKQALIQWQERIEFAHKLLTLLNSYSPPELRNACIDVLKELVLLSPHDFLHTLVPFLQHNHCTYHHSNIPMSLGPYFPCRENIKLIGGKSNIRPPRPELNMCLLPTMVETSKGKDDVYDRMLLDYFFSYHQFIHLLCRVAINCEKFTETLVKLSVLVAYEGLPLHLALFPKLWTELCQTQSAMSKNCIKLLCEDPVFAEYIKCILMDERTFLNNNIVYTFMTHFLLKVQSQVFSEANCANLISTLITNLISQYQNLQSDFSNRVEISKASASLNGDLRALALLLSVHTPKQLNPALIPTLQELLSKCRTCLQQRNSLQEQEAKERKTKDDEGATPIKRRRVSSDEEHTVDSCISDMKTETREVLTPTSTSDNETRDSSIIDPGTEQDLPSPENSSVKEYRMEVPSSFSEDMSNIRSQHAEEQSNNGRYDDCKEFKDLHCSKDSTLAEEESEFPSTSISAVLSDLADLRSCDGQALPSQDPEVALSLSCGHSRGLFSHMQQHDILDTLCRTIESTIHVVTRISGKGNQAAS

NC(=O)C1CCCCN1C(=O)CCl (stereo not given)
inactive: USP34 -0.0479 | USP36 -0.322 | USP38 0.0849 | USP39 0.0987 | USP4 -0.0651
